Screens: PubChem BioAssay, several laboratories
An excerpt weighted towards active compounds, which were near 2.6% of everything screened.
EBV LMP1 NFkB: Epstein-Barr LMP1 NF-kappaB reporter inhibition. LMP1-induced NF-kappaB luciferase reporter cells, luminescence. 0.69% of 350,000 active. inhibition, % at 12.5 µM; in the data active = inhibition above about 41%; inconclusive = no clear call, values can overlap the other calls;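 note: 0% = neutral control wells and 100% = reference inhibitor control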
TWEAK Fn14 block: inhibitors of TWEAK-Fn14 interaction signaling; inhibition, % at 10 µM; TWEAK-stimulated Fn14 reporter cells, luciferase luminescence, 8 h; 2% of 360,000 active; AID 1159606; in the data active = inhibition above about 50%
aDG glyco act: increases alpha dystroglycan glycosylation; Pro5-aDG cells, alpha-DG glycosylation AlphaScreen (IIH6); 0% Pro5, 100% B10-LARGE cell signal; activation, % at 10 µM; 0.22% of 360,000 active;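 active = activation of at least 8% versus controls, or a plate z-score of at least 8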;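 note: Pro5 are CHO cells carrying HIG-tagged alpha-DG that lacks glycosylation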
LGR2 antag: inhibitors of bursicon-induced Drosophila LGR2 receptor cAMP signaling. HEK293 LGR2, CRE-luciferase, bursicon-stimulated, 4 h. inhibition, % at 9.99 µM. 0.35% of 380,000 active;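 active = drop in luminescence signal, shown as inhibition above about 50% in the replicate tests, limit read from the data, passing the limit was not always enough; inconclusive = probably only some replicates passing the limit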;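 note: agonist challenge used bursicon conditioned medium at about half maximal strength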
HSP90 refold inh: blocks HSP90-mediated luciferase refolding in reticulocyte lysate; 0.91% of 290,000 active; inhibition, % at 5.6 µM; Rabbit reticulocyte lysate, luciferase refolding luminescence, 3 h;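 active = inhibition above the screen-wide mean plus 3 SD, computed separately per campaign, cut at about 16% in these data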;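 note: 0% = DMSO wells and 100% = 60 µM geldanamycin wells; inhibitors lower the luminescence because luciferase stays unfolded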
TROY NFkB inh: inhibitors of TROY-dependent NF-kB signaling; Q293 LMP1-TROYcd NF-kB luciferase reporter, 4 h; inhibition, % at 10 µM; 0.98% of 360,000 active; AID 1347056;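 active = compounds whose plate-normalised and pattern-corrected inhibition of the luciferase reporter signal at the single screening dose is 50% or more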
Active calls of the source: *; ? = inconclusive; . = no result given.

SMILES	EBV LMP1 NFkB	TWEAK Fn14 block	aDG glyco act	LGR2 antag	HSP90 refold inh	TROY NFkB inh
CC1C/C(=C\c2cccnc2)C(=O)/C(=C/c2cccnc2)C1 (stereo not drawn)	91.9*	102.9*	0.0	85.5*	1.8	52.0*
O=C1NC(Cc2ccccc2)C(=O)N1Cc1cc([N+](=O)[O-])cc2c1OCOC2 (stereo not drawn)	55.2*	-0.6	-0.2	27.0	2.8	-3.4
C[C@H](CO)N1C[C@H](C)[C@H](CN(C)S(C)(=O)=O)OCCCC[C@H](C)Oc2ccc(NS(=O)(=O)c3cn(C)cn3)cc2C1=O	.	.	.	-9.1	.	.
CCCOc1ccc(F)cc1-c1cc(C(=O)NCc2cc(C(F)(F)F)cc(C(F)(F)F)c2)[nH]n1	.	52.9*	0.0	.	.	22.8
Cn1nnnc1Sc1ncnc2scc(-c3ccc(Br)cc3)c12	15.3	88.1*	-0.1	100.2*	.	60.4*
O=C(c1ccccn1)N1C[C@H]2[C@@H](c3ccccc31)[C@H](CO)N2C(=O)CC1CC1	.	.	.	-2.0	.	.
O=C1CS/C(=N\c2ccccn2)N1C1CCCCC1	3.1	53.3*	0.0	.	-1.6	8.8
O=C(/C=C/Nc1ccc(F)cc1F)c1cccs1	3.4	60.1*	-0.3	78.6*	-3.0	10.4
O=C(Cc1ccccc1[N+](=O)[O-])NC1CC1	-6.6	5.3	-0.2	13.2	-2.0	10.5
CCOC(=O)c1sc(NC(=O)CSc2nc(C)cc(-c3ccccc3)n2)c(C#N)c1C	-0.3	-3.1	-0.2	.	-1.9	8.5
O=c1cccc2c1c1cc[nH]c3ccc(=O)n2c31	15.7	54.2*	0.2	15.1	.	40.9
COc1ccc(NC(=O)N(C)C[C@H]2OCCCC[C@@H](C)Oc3ccc(NC(=O)CCCN(C)C)cc3C(=O)N([C@H](C)CO)C[C@H]2C)cc1	.	.	.	4.3	.	.
COC(=O)CC1NCCc2cc(OC)c(OC)cc21 (stereo not drawn)	-2.4	0.6	0.0	.	-6.5	10.5
O=C(C[C@@H]1C[C@H]2c3cc(NC(=O)c4cccnc4)ccc3O[C@H]2[C@@H](CO)O1)NC1CCCC1	.	.	.	0.7	.	.
CCn1c(C)cc(C=C2C(=O)c3ccccc3C2=O)c1C	-14.4	53.6*	0.1	-4.3	3.7	31.0
COc1cccc(-c2ccc3c(c2)[C@@H]2[C@@H](CCN2S(=O)(=O)c2ccccc2F)[C@H](CO)N3C)c1	.	.	.	7.8	.	.
Cc1ccc(C(=O)SC2=NCCS2)cc1	3.9	60.1*	0.0	12.6	-1.0	49.0
CNC[C@H](CC1CCCCC1)NC[C@H](Cc1ccccc1)NCCC12CC3CC(CC(C3)C1)C2	-14.2	-42.7	-0.4	101.3*	3.6	41.7
Cc1cccc(N2CCN(C(=O)C3(S(=O)(=O)c4ccc(Cl)cc4)CC3)CC2)c1C	6.6	-11.1	0.2	4.4	-4.2	28.7
CN(C)C(=O)c1cc([N+](=O)[O-])cc([N+](=O)[O-])c1N(C)C	2.1	107.3*	0.1	.	-5.2	9.0
CCCn1c2ccccc2c2cnn(CC(=O)O)c(=O)c21	2.0	-9.3	0.0	1.3	0.4	1.6
C[C@H](CO)N1C[C@H](C)[C@H](CN(C)S(=O)(=O)CC(F)(F)F)OCc2ccccc2-c2ccccc2C1=O	.	.	.	-1.0	.	.
Cc1ccc(S(=O)(=O)N2CCN(C(=O)c3ccccc3OCc3c(C)noc3C)CC2)cc1C	-3.5	-1.3	0.2	-1.7	.	38.6
CC(=O)c1ccc(NCCC(=O)c2ccccc2)cc1	-3.8	69.0*	1.2	-31.8	-0.6	49.1
C=CCOC(=O)c1[nH]c2c(c1C)C(=O)CC(c1cc(OC)c(OC)c(OC)c1)C2 (stereo not drawn)	22.9	64.2*	1.6	.	-0.4	46.1
SMILES	EBV LMP1 NFkB	TWEAK Fn14 block	aDG glyco act	LGR2 antag	HSP90 refold inh	TROY NFkB inh
CC(C)[C@H](NC(=O)c1ccccc1Cl)C(=O)Nc1nc(-c2ccccn2)cs1	1.3	21.3	2.1	9.9	-1.4	0.1
Cc1noc(C)c1NC(=O)NCC[C@H]1CC[C@@H](NC(=O)c2ccncc2)[C@H](CO)O1	.	.	.	12.8	.	.
COc1ccc(N/C(N)=N/c2nc(C)cc(=O)[nH]2)cc1	85.7*	-9.6	-0.1	7.2	-2.3	-7.2
O=C(c1cc(=O)c2ccccc2o1)N1CCCc2ccccc21	-9.0	51.7*	-0.1	.	1.5	27.9
C/C(=N\NC(=O)c1n[nH]c2c1CCC2)c1ccco1	36.5	58.6*	-0.4	41.5	3.0	-17.0
CCS(=O)(=O)Nc1ccc(C2=NN(C(=S)Nc3ccccc3)C(c3ccco3)C2)cc1 (stereo not drawn)	0.3	0.2	-0.3	-17.6	1.6	-3.5
CCCC1CCC(C(=O)n2nc(N)c3cc4ccc(OC)cc4nc32)CC1 (stereo not drawn)	6.2	30.2	0.0	11.7	-0.1	18.4
CCOC(=O)Nc1sc2c(c1C#N)CCC(C)C2 (stereo not drawn)	-14.3	-28.2	-0.1	.	2.3	-72.1
CCCCCCCCCCn1c2c(c(=N)c3c1CCC3)CCC2	?	71.9*	0.7	.	5.9	57.1*
CN(C)C(=O)C[C@H]1CC[C@H]2[C@@H](COc3ccc(NC(=O)C4CC4)cc3C(=O)N2C)O1	.	.	.	13.2	.	.
COc1ccccc1NC(=O)Cn1cc(C(=O)C2CC2)c2ccccc21	3.6	-4.4	0.1	17.9	-1.2	-0.7
Cc1sc(N=Nc2ccc(N(C)C)cc2)[n+]([O-])c1C	-21.6	60.5*	0.0	-1.3	.	62.8*
COc1ccccc1NC(=O)c1nc(S(=O)(=O)Cc2ccccc2)ncc1Cl	0.6	74.3*	-0.1	-17.0	-3.2	72.0*
O=c1cc(-c2ccccc2)oc2ccc3ccccc3c12	67.7*	93.2*	0.0	101.2*	.	74.7*
COc1ccc(C(=O)Nn2c(C)nc3ccccc3c2=O)cc1Br	0.3	5.1	-0.1	-0.4	-4.8	-29.1
Nc1ccc(C(=O)N/N=C/c2cn(Cc3ccccc3F)c3ccccc23)cc1	14.1	17.4	0.6	3.3	-2.2	-5.9
O=[N+]([O-])c1ccc(C[n+]2cccc3c4ccccc4ccc32)cc1	-3.3	11.8	-0.5	-4.1	-4.3	6.2
O=C(CCn1ccc2cc(S(=O)(=O)N3CCCC3)ccc21)NCCc1ccccc1	71.6*	4.5	2.6	-1.5	1.8	-4.3
COc1ccc(-n2c(C)cc(/C=C3\C(=O)NN(c4ccccc4)C3=O)c2C)cc1	-11.3	2.2	-0.1	-59.0	-8.2	-76.0
Cc1cc(C)n(C2CCCCC2OC(=O)c2ccccc2F)n1 (stereo not drawn)	42.4*	-8.3	0.1	.	-2.6	-4.0
CCCCCCCCCCCCCCCC[n+]1cccc2ccccc21	29.7	72.1*	0.0	5.7	-0.1	53.7*
